Experiment [1] can be described thus: optical density shifts of acrAB sulA E. coli – strain DRC41, OD650, 48 h, E. coli filamentation inducer project, primary screen (AID 1152).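 Also: E. coli MC1000 strain DRC41 lacking acrAB efflux pump and sulA.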 Conditions: higher = more signal, called active from +8 up or from −8 down.
Experiment [2] in a line: probe aLefty1 binding on compound microarray – biochemical, small-molecule microarray, 635/667 nm fluorescence, primary screen (AID 1153).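 Also: score merges spot fluorescence with signal-to-noise ratio from the scanned slide images.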 Particulars: higher = more signal.
Experiment [3] is described as follows: plasmodial surface anion channel blockers, osmotic lysis – cell-based, P. falciparum Indochina, OD700, 1 h, primary screen (AID 1154). Particulars: P. falciparum Indochina infected RBC osmotic lysis, higher = more signal, called active from +8 up or from −8 down.
Experiment [4] is described as follows: plasmodial surface anion channel blockers, osmotic lysis – cell-based, P. falciparum Indochina, OD700, 2 h, primary screen (AID 1155).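 Also: lysis reports solute entry through the parasite surface anion channel PSAC.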 Particulars: P. falciparum Indochina infected erythrocytes, higher = more signal, called active from +8 up or from −8 down.
The nature of experiment [5]: changes in parasitized red cell lysis, either direction – P. falciparum Indochina, OD700, 3 h, PSAC antagonist project, primary screen (AID 1156). Particulars: P. falciparum-infected erythrocytes, osmotic lysis, higher = more signal, called active from +8 up or from −8 down.
The nature of experiment [6]: plasmodial surface anion channel blockers, osmotic lysis – cell-based, P. falciparum Indochina, OD700, 18 h, primary screen (AID 1157). Particulars: P. falciparum Indochina infected erythrocytes, osmotic lysis OD700, 18 h; higher = more signal, called active from +8 up or from −8 down.
Experiment [7] in a line: S6 kinase pathway phospho-S6 level changes – cell-based, A549, cytoblot, luminescence, serum-stimulated, primary screen (AID 1158).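 Also: serum-stimulated A549 lung adenocarcinoma cells; signal is phosphorylated S6 detected by cytoblot immunostaining with HRP secondary.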 Conditions: 5 h, higher = more signal.
For experiment [8], the target named is NADPH oxidase 2 (Homo sapiens) (UniProt P04839). The experiment can be described thus: compounds shifting NOX2 Amplex Red fluorescence – cell-based, HEK293-NOX2, PMA-stimulated, NOX inhibitor project, primary screen (AID 1159). Also: test concentration not given here. Particulars: 45 min, higher = more signal, called active from +8 up or from −8 down.
NADPH oxidase 2 (Homo sapiens), sequence (P04839 whole entry, looked up): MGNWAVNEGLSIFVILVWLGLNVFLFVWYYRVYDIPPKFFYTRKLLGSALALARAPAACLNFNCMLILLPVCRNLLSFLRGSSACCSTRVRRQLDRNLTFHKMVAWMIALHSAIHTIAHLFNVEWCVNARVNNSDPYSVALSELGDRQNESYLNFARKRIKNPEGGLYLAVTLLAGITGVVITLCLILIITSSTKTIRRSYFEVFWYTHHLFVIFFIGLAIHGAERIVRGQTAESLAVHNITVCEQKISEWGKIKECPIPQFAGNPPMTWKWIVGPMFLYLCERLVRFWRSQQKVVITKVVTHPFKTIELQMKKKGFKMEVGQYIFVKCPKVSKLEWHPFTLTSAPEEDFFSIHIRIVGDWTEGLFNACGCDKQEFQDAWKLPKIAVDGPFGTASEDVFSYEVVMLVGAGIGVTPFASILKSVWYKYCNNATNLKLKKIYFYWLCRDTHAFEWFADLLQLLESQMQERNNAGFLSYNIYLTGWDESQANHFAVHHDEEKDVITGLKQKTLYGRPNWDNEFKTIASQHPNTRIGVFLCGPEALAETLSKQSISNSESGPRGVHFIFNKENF
Experiment [9] addresses NADPH oxidase 4 (Homo sapiens) (UniProt Q9NPH5). In words: compounds shifting NOX4 Amplex Red fluorescence – cell-based, HEK293-NOX4, tetracycline-induced, NOX inhibitor project, primary screen (AID 1160). Particulars: HEK293-NOX4, Amplex Red H2O2 fluorescence, 45 min; higher = more signal, called active from +8 up or from −8 down.
In experiment [10] the target is NADPH oxidase 5 (Homo sapiens) (UniProt Q96PH1). The experiment can be described thus: compounds shifting NOX5 Amplex Red fluorescence – cell-based, HEK293-NOX5, NOX inhibitor project, primary screen (AID 1161). Conditions: HEK293-NOX5, ionomycin, 45 min, higher = more signal.
NADPH oxidase 5 (Homo sapiens), sequence (Q96PH1 whole entry, looked up): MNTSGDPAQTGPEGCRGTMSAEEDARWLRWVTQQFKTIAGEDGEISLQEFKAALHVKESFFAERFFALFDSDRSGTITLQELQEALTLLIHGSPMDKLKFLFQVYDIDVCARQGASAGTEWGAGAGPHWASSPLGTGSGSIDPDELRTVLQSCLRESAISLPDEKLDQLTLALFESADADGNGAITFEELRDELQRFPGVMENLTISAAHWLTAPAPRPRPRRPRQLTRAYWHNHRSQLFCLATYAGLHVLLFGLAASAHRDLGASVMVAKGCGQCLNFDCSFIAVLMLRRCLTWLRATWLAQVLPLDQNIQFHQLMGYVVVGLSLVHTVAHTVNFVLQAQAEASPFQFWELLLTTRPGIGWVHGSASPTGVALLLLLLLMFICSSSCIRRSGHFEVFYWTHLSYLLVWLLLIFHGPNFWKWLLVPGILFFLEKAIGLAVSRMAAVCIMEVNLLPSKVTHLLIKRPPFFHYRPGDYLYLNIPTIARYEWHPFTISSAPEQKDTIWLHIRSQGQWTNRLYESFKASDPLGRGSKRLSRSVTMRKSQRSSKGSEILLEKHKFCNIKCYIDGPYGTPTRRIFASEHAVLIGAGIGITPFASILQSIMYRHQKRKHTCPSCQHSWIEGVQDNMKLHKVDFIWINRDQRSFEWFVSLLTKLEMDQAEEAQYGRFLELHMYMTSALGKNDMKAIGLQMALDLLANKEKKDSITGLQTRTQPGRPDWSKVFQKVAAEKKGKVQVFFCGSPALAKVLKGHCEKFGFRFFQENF
Experiment [11] can be described thus: compound effects on lung adenocarcinoma cell viability – A549, calcein-AM fluorescence, 48 h, basal, profiling panel (AID 1162). Also: test concentration not given here. Conditions: higher = more signal.
Experiment [12] is described as follows: compound effects on differentiated 3T3-L1 adipocyte viability – cell-based, 3T3-L1 adipocytes, calcein-AM fluorescence, 48 h, basal, profiling panel (AID 1163). Also: test concentration not given here. Conditions: 3T3-L1 adipocytes viability, higher = more signal.
Experiment [13] in a line: compound effects on hepatocellular carcinoma cell viability – HepG2, calcein-AM fluorescence, 48 h, basal, profiling panel (AID 1164). Also: test concentration not given here. Conditions: higher = more signal.
Experiment [14] can be described thus: compound effects on multiple myeloma cell viability – MM1S, calcein-AM fluorescence, 48 h, basal, profiling panel (AID 1165).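 Also: viability of MM1S multiple myeloma cells under basal unstimulated conditions; test concentration not given here.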 Particulars: higher = more signal.
Experiment [15] in a line: calcein-AM signal in unstimulated myeloma cells – cell-based, calcein-AM fluorescence, 48 h, PK04 Diversity Set, profiling panel (AID 1166).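 Also: cells grown under basal conditions without added stimulus; test concentration not given here.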 Conditions: RPMI8226 myeloma viability, higher = more signal.
Experiment [16] can be described thus: JC-1 mitochondrial signal, unstimulated HepG2 cells – cell-based, JC-1 fluorescence, 24 h, 100 nL compound, profiling panel (AID 1167). Also: test concentration not given here. Conditions: HepG2 mitochondrial potential, higher = more signal.
Experiment [17] can be described thus: JC-1 mitochondrial signal, unstimulated adipocytes – cell-based, JC-1 fluorescence, 3T3-L1 adipocytes, 24 h, 100 nL compound, profiling panel (AID 1168). Also: test concentration not given here. Particulars: JC-1 mitochondrial fluorescence, higher = more signal, called active from +8 up or from −8 down.
Experiment [18] in a line: JC-1 mitochondrial signal, unstimulated myeloma cells – cell-based, JC-1 fluorescence, RPMI8226, 24 h, 100 nL compound, profiling panel (AID 1169). Also: test concentration not given here. Conditions: JC-1 mitochondrial potential fluorescence, higher = more signal.
The nature of experiment [19]: JC-1 mitochondrial signal, unstimulated MM1S myeloma – cell-based, JC-1 fluorescence, 24 h, 100 nL compound, profiling panel (AID 1170). Also: test concentration not given here. Conditions: MM1S mitochondrial potential, higher = more signal.
A short description of experiment [20]: resazurin metabolic signal in A549 cells – cell-based, resazurin fluorescence, 24 h, PK04 Diversity Set, profiling panel (AID 1171). Also: test concentration not given here. Particulars: A549 viability, higher = more signal, called active from +8 up or from −8 down. A general note: Resazurin is reduced to fluorescent resorufin, in cell work by metabolically active cells.

Calls of active or inactive are those of the source.

NADPH oxidase 4 (Homo sapiens), sequence (Q9NPH5 whole entry, looked up): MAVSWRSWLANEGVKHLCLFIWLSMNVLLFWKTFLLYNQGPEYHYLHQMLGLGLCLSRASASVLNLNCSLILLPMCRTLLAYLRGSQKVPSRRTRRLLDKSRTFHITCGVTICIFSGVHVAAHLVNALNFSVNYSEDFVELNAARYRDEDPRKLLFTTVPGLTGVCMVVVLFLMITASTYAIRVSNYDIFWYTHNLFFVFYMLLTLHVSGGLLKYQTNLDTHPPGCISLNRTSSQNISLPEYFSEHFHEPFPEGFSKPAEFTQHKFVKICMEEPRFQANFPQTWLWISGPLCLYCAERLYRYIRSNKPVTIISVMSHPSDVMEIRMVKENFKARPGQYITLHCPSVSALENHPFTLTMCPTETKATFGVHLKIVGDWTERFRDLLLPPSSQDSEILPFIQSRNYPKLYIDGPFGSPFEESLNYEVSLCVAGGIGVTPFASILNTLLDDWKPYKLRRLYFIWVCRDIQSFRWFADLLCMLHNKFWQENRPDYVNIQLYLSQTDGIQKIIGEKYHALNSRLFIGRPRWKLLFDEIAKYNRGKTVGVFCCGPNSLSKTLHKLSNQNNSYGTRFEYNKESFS

For `C=CCN1C(=O)[C@]2(O[C@H](CCO)[C@@H]([Si](C)(C)c3ccc(OC)cc3)[C@@H]2C)c2cc(N3C(=O)COc4ccccc43)ccc21`, the z-score in [1] is 0.512 (inactive); in experiment [3], 6.04 (inactive); in experiment [4], 2.56 (inactive); in experiment [5] it was -0.398 (inactive); in experiment [6] it was 0.742 (inactive); in experiment [7] it was 2.03. For the same compound, the z-score is 0.617 (inactive) in [8]; 0.0613 (inactive) in experiment [9]; -1.94 in experiment [10]; -3.84 in experiment [11]; 1.76 in experiment [12]; -4.67 in experiment [13]. The z-score was -2.7 in [14]; -4.36 in experiment [15]; -2.14 in experiment [16]; 0.707 (inactive) in experiment [17]; -1.06 in experiment [18]; -2.25 in [19]. For the same compound, the z-score in experiment [20] is -5.62 (inactive). Also, the composite z-score in [2] came to 0.142.

For the compound `C=C(C(=O)CC[C@@H](OC(=O)c1ccccc1-c1ccccc1C(=O)O)c1ccccc1OCCO)C(C)C`, the z-score in experiment [1] is 0.0884 (inactive); in experiment [3], 4.57 (inactive); in experiment [4] it was 0.769 (inactive); in experiment [5], 1.56 (inactive); in experiment [6] it was 0.232 (inactive); in [7] it was 0.689. The z-score in experiment [8] is -0.518 (inactive); in experiment [9], -0.798 (inactive); in [10], -1.48; in experiment [11] it was -0.0081; in experiment [12], 0.707; in experiment [13], -0.188. Further, the z-score was -2.67 in experiment [14]; -1.92 in experiment [15]; -1.1 in [16]; 0.758 (inactive) in experiment [17]; 0.0612 in experiment [18]; -0.281 in experiment [19]. In addition, the z-score in experiment [20] was 0.63 (inactive). The compound also displayed a composite z-score in [2] of 0.15.

On to `CN(C)CCCCCCNC(=O)[C@@H]1C[C@@H]2C(=O)N[C@@H](CCCCN)C(=O)N2[C@@H]1c1ccc(O)cc1`, for which the z-score is 0.724 (inactive) in experiment [1]; 0.983 (inactive) in [3]; -0.111 (inactive) in experiment [4]; 2.87 (inactive) in experiment [5]; -1.88 (inactive) in experiment [6]; 1.32 in experiment [7]. For the same compound, the z-score in [8] is -0.0284 (inactive); in experiment [9], 0.901 (inactive); in experiment [10] it was 1.13; in experiment [11], 1.4; in [12] it was 0.576; in [13] it was -0.521. The z-score in experiment [14] is 0.56; in [15], -0.345; in experiment [16], -0.695; in [17], -0.625 (inactive); in [18] it was -0.273; in experiment [19] it was -1. For the same compound, the z-score in experiment [20] was -0.3 (inactive). In experiment [2], this compound returned a composite z-score of 3.1.

Regarding `CN1C(=O)C2C=CC(C(O)c3cc(C(F)(F)F)cc(C(F)(F)F)c3)N(Nc3ccccc3)C2C1=O` (stereo not given), the z-score in [1] is -1.07 (inactive); in [3], 0.277 (inactive); in experiment [4], 0.301 (inactive); in [5], -0.753 (inactive); in [6] it was 0.797 (inactive); in experiment [7], -0.77. The z-score is -1.59 (inactive) in [8]; -4.95 (inactive) in experiment [9]; -1.99 in experiment [10]; -1.53 in experiment [11]; -1.36 in experiment [12]; -0.78 in [13]. In addition, the z-score is -0.239 in experiment [14]; -0.683 in experiment [15]; -1.09 in experiment [16]; -0.551 (inactive) in experiment [17]; -0.222 in experiment [18]; 0.333 in experiment [19]. In addition, in [20], the z-score is 0.672 (inactive). The composite z-score in [2] turned out to be 0.0341.

Turning to `COCCOC(=O)N1C(=O)[C@@]2(c3cc(C#CC4=CCCCC4)ccc31)[C@H](c1ccc(O)cc1)N1[C@H](c3ccccc3)[C@H](c3ccccc3)OC(=O)[C@H]1[C@@H]2C(=O)NC[C@H](O)c1ccccc1`, the z-score is 0.289 (inactive) in experiment [1]; 1.8 (inactive) in experiment [3]; 0.44 (inactive) in experiment [4]; -0.164 (inactive) in experiment [5]; 0.368 (inactive) in experiment [6]; -0.147 in [7]. Further, the z-score is 1.5 (inactive) in experiment [8]; 0.547 (inactive) in experiment [9]; 1.55 in experiment [10]; -0.309 in experiment [11]; -0.539 in [12]; 0.778 in [13]. Moreover, the z-score was -1.3 in [14]; -3.84 in experiment [15]; -1.83 in experiment [16]; 2.04 (inactive) in experiment [17]; -1.08 in experiment [18]; -1.06 in [19]. Moreover, in experiment [20], the z-score was -2.06 (inactive). The composite z-score in [2] turned out to be 0.0406.

The values are drawn from PubChem BioAssay.
